Screening data: PubChem, Broad Institute
C diff HTS – blocks growth of Clostridium difficile | Clostridium difficile clinical isolate growth, OD600, 24 h; hits give low values | growth activity, negative = inhibition, % at 16 µg/mL (by protocol) | 86,000 tested, 0.25% active | AID 1259249;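 active means mean growth activity at or below -80% and every replicate also at or below -80%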
Pf Dd2 growth – P. falciparum Dd2 growth inhibition; SYBR Green, 72 h; hits give low values; activity change, % at 10 µM; 94,000 tested, 2.3% active; in the data active means activity change below about -80%
Large screens that a line does not name were inactive; ! = a repeat was not active. Only some compounds are listed: those with a hit (about 2.4% of all), similar ones and a draw of the others.

C[C@@H]1CN([C@@H](C)CO)S(=O)(=O)c2ccc(C3=CCCC3)cc2O[C@@H]1CN(C)C(=O)c1ccccc1	none
CO[C@@H]1CN(C)C(=O)c2ccc(NC(=O)C3CC3)cc2OC[C@H](C)N(Cc2cccc(F)c2)C[C@H]1C	none
C[C@@H]1CN([C@H](C)CO)C(=O)Cc2cc(NS(=O)(=O)c3ccc(F)cc3)ccc2O[C@@H]1CN(C)C	none
Cc1ccc(S(=O)(=O)N(C)C[C@H]2OCCCC[C@H](C)Oc3ccc(NC(=O)Nc4cccc5ccccc45)cc3C(=O)N([C@@H](C)CO)C[C@H]2C)cc1	Pf Dd2 growth -82.0
C[C@@H]1CN([C@H](C)CO)C(=O)c2cc(NC(=O)C3CC3)ccc2O[C@@H]1CN(C)Cc1ccc(-c2ccccc2)cc1	none
COc1ccc(CN(C)C[C@@H]2Oc3ccc(NC(=O)CCCCCC(=O)Nc4ccccc4N)cc3CC(=O)N([C@@H](C)CO)C[C@@H]2C)cc1	Pf Dd2 growth -86.5
COc1ccc(CN(C)C[C@@H]2Oc3ccc(NC(=O)CCCCCC(=O)Nc4ccccc4N)cc3CC(=O)N([C@H](C)CO)C[C@@H]2C)cc1	Pf Dd2 growth -84.7
Cc1ccc(S(=O)(=O)N(C)C[C@H]2OCCCC[C@@H](C)Oc3ccc(NC(=O)Nc4ccc(C(F)(F)F)cc4)cc3C(=O)N([C@H](C)CO)C[C@@H]2C)cc1	none
COc1ccc(NC(=O)N(C)C[C@H]2Oc3ncc(C#CCC(C)C)cc3C(=O)N([C@H](C)CO)C[C@@H]2C)cc1	none
C[C@@H]1CN([C@@H](C)CO)S(=O)(=O)c2ccc(-c3ccc(F)cc3)cc2O[C@@H]1CN(C)C(=O)Nc1ccc(F)cc1	none (no result: C diff HTS)
O=C(Nc1ccccc1F)N1C[C@@H]2N[C@H](C1)C2c1ccc(/C=C/c2ccccc2)cc1 (some centres not stated)	C diff HTS -97!
C[C@@H]1CCCCO[C@H](CN(C)CC2CCCCC2)[C@@H](C)CN([C@H](C)CO)C(=O)c2cc(NC(=O)CCCN(C)C)ccc2O1	none
C[C@H]1CN([C@@H](C)CO)C(=O)c2cccc(NC(=O)c3cnccn3)c2O[C@H]1CN(C)Cc1ccc(C(=O)Nc2ccccc2N)cc1	none
COc1ccc(S(=O)(=O)N(C)C[C@H]2OCCCC[C@@H](C)Oc3ccc(NS(C)(=O)=O)cc3C(=O)N([C@@H](C)CO)C[C@@H]2C)cc1	none
CCCN(C)C[C@@H]1OCCCC[C@@H](C)Oc2ccc(NS(=O)(=O)c3ccc(C)cc3)cc2C(=O)N([C@@H](C)CO)C[C@@H]1C	none
CO[C@@H]1CN(C)C(=O)c2ccc(NC(=O)C3CC3)cc2OC[C@H](C)N(C(=O)Cc2ccccn2)C[C@@H]1C	none (no result: C diff HTS)
C[C@@H]1CCCCO[C@H](CN(C)C(=O)NC2CCCCC2)[C@H](C)CN([C@@H](C)CO)C(=O)c2cc(NS(=O)(=O)c3cccs3)ccc2O1	none
CC=Cc1ccc2n(c1=O)C[C@@H]1[C@@H](CO)[C@H](C(=O)NCCC)[C@H]2N1C(=O)Nc1cc(F)ccc1F (mixture of isomers)	none (no result: Pf Dd2 growth)
C[C@H](CO)N1C[C@H](C)[C@H](CN(C)Cc2ccc(C(F)(F)F)cc2)Oc2ccc(NC(=O)Cn3cnnn3)cc2C1=O	none
C[C@H](CO)N1C[C@H](C)[C@@H](CN(C)C(=O)Nc2ccc(C(F)(F)F)cc2)OCCCC[C@H](C)Oc2ccc(NS(=O)(=O)c3ccc(Cl)cc3)cc2C1=O	none
CCCN(C)C[C@@H]1Oc2ncc(-c3cccc(C(=O)N(C)C)c3)cc2C(=O)N([C@@H](C)CO)C[C@@H]1C	none
COc1ccc(NC(=O)N(C)C[C@H]2Oc3ccc(NC(=O)NC4CCCCC4)cc3CC(=O)N([C@H](C)CO)C[C@@H]2C)cc1	none
C[C@H](CO)N1C[C@H](C)[C@@H](CN(C)CC2CCCC2)Oc2ncc(C#CCc3ccccc3)cc2C1=O	Pf Dd2 growth -87.2
C[C@@H](NC(=O)C[C@@H]1C[C@H]2c3cc(NC(=O)Nc4ccccc4F)ccc3O[C@H]2[C@@H](CO)O1)c1ccccc1	none
C[C@@H]1CCCCO[C@@H](CN(C)Cc2ccc(C(F)(F)F)cc2)[C@@H](C)CN([C@H](C)CO)C(=O)c2cc(NC(=O)CCCN(C)C)ccc2O1	none
C[C@H]1CN([C@@H](C)CO)C(=O)c2cccc(NC(=O)c3nc4ccccc4s3)c2O[C@@H]1CN(C)Cc1ccc(C(=O)Nc2ccccc2N)cc1	Pf Dd2 growth -89 (no result: C diff HTS)
C[C@@H]1CN([C@@H](C)CO)C(=O)c2cc(NC(=O)Nc3ccccc3)ccc2O[C@H]1CN(C)C(=O)Nc1cccc2ccccc12	none
C[C@@H]1CN([C@H](C)CO)C(=O)c2cc(NC(=O)Nc3ccc(C(F)(F)F)cc3)ccc2O[C@H]1CN(C)Cc1ccc(-c2ccccc2)cc1	none
C[C@@H]1CN([C@H](C)CO)C(=O)c2cc(NC(=O)Cc3ccccc3)ccc2O[C@@H](C)CCCCO[C@H]1CN(C)Cc1ccc(Cl)c(Cl)c1	Pf Dd2 growth -83.6
C[C@@H]1CCCCO[C@H](CN(C)Cc2ccc(C(F)(F)F)cc2)[C@H](C)CN([C@@H](C)CO)C(=O)c2cc(NC(=O)CCCN(C)C)ccc2O1	Pf Dd2 growth -89.0
